# The panel holds about 83,000 compounds, 20% with a hit somewhere; the sample as a whole holds those more often.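 Values shown are percent growth following 48 h exposure of cells in 96-well plates to a single concentration of compound; below 10 was considered active.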 Values without a mark were called inactive. The source made the active and inactive calls.
# How the values were obtained:
# Test in all cases: NCI-60 one-dose screen, 48 h (100 = growth as untreated, 0 = no growth, -100 = all killed)
# Conditions in all cases: 10 µM unless noted
# SR leukemia = system: SR leukemia
# RPMI-8226 leukemia = system: RPMI-8226 leukemia
# OVCAR-8 ovarian = system: OVCAR-8 ovarian
# OVCAR-5 ovarian = system: OVCAR-5 ovarian
# OVCAR-4 ovarian = system: OVCAR-4 ovarian
# SK-OV-3 ovarian = system: SK-OV-3 ovarian
# IGROV1 ovarian = system: IGROV1 ovarian
# OVCAR-3 ovarian = system: OVCAR-3 ovarian
# HS 578T breast = system: HS 578T breast
# NCI/ADR-RES ovarian = system: NCI/ADR-RES ovarian
SMILES,growth (SR leukemia),growth (RPMI-8226 leukemia),growth (OVCAR-8 ovarian),growth (OVCAR-5 ovarian),growth (OVCAR-4 ovarian),growth (SK-OV-3 ovarian),growth (IGROV1 ovarian),growth (OVCAR-3 ovarian),growth (HS 578T breast),growth (NCI/ADR-RES ovarian)
Cc1cc(C)c2[nH]c(=O)c(C(c3nnnn3Cc3ccc4c(c3)OCO4)N3CCN(C)CC3)cc2c1 (stereo not given),96.9%,100%,114%,108%,108%,111%,111%,122%,108%,108%
O=C(Nc1ccc(Cl)c(C(F)(F)F)c1)N1CCN(c2cc(-c3cn(-c4ccccc4)nc3-c3cccc(O)c3)ccn2)CC1,10.8%,-13.7% (active),8.11% (active),-35.1% (active),13.5%,24.3%,10.8%,13.5%,7.22% (active),-23.9% (active)
CN(C)c1nc(NCCNS(=O)(=O)c2ccc(C3=Nc4c(N)nc(N)nc4NC(c4ccc(Cl)cc4)C3)cc2)nc(N2CCOCC2)n1 (stereo not given),31.9%,21.4%,64.3%,82.7%,66.9%,75.9%,45%,65.5%,45.2%,85.7%
O=C1/C(=C/C=C/c2ccco2)SC(=S)N1CC(=S)C1C=CS(=O)(=O)C1 (stereo not given),39%,63.9%,97.1%,100%,96.1%,105%,92.7%,65.9%,109%,95.8%
O=C(CSc1nnc(-c2ccc(-c3nc4ccc(Cl)cc4[nH]3)cc2)o1)Nc1ccc(Cl)cc1,0.703% (active),8.59% (active),-31.3% (active),49.3%,19.1%,81.1%,51.2%,5.34% (active),14.1%,11.4%
Cc1ccc(C(=O)Nc2ccc(-n3ccnc3)c(C(F)(F)F)c2)cc1C#Cc1cnc2cccnn12,13.8%,-4.27% (active),18.6%,39.8%,13.6%,48%,20%,45.4%,-7.38% (active),24.7%
CCN(C(=O)CN1C(=O)/C(=C/c2ccco2)SC1=S)C1CCS(=O)(=O)C1 (stereo not given),87.5%,101%,101%,111%,94.2%,101%,111%,103%,118%,93.6%
CCCSc1nnc(-c2sc3nc4ccccc4n3c2C)o1,107%,97.7%,107%,111%,104%,121%,107%,117%,109%,98.7%
CC1=C(C(=O)OCc2ccccc2)C(c2ccc(N(C)C)cc2)n2c(nc3ccccc32)N1 (stereo not given),46%,81.4%,95.6%,102%,81.4%,95.4%,84%,92.6%,61.7%,73.2%
Cc1ccc(C(=O)Nc2cccc(C(=O)NC(=S)Nc3ccc(S(N)(=O)=O)cc3)c2)cc1,79.7%,82.2%,51.1%,91.5%,31.6%,77%,96.2%,78.8%,63.8%,84.8%
COc1ccc(C(=O)c2c(N)c(C#N)cn2-c2ccc([N+](=O)[O-])cc2)cc1,94.5%,108%,88.5%,107%,101%,93.9%,109%,122%,95.2%,98.2%
CN(C)CCOc1ccc(C(=O)C2[C@H](c3ccc(Cl)cc3)[C@@H](c3ccccc3)NC23C(=O)Nc2ccc(Cl)cc23)cc1 (stereo not given in full),-77.4% (active),-43.6% (active),-67.9% (active),-79.2% (active),-91.5% (active),-86.4% (active),-87% (active),-51.4% (active),-29.4% (active),-90.7% (active)

# From PubChem BioAssay (NCI)
